# Data: PMC7862700, “An all-to-all approach to the identification of sequence-specific readers for epigenetic DNA modifications on cytosine”
# Legend:
# Assay in all cases: DAPPL (digital affinity profiling via proximity ligation, sequencing); 10 mM Tris-HCl pH 7.5, 50 mM NaCl, 1 mM DTT, 4% glycerol, room temperature, 30 min; GST-TFs on glutathione beads, 16-mer random dsDNA library, 0.1% formaldehyde crosslink after washing; high values mean tight binding
# FEV = target: T1, FEV (Homo sapiens, UniProt Q99581 1-238); conditions: protein: recombinant; tags: N-terminal GST; dsDNA, one strand shown
# T1 sequence: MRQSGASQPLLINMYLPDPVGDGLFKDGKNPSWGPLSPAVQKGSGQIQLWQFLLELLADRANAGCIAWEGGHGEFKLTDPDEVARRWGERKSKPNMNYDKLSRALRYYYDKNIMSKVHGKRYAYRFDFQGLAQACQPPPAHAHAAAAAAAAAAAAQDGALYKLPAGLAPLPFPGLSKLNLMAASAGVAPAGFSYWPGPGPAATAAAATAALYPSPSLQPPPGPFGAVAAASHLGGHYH
# How it was run: (§1)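 Human transcription factors were made in yeast as GST fusions, captured on glutathione beads and barcoded with DNA. With a tag-only sample included, the pool was incubated with 200 nmole of a random double-stranded 16-mer DNA library in Tris/NaCl/DTT/glycerol buffer at room temperature for 30 min, then crosslinked with 0.1% formaldehyde after washing, ligated by proximity, amplified and sequenced. For binding signal, each hexamer's read frequency for a factor is divided by its frequency for the tag-only sample.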
# ETV5 = ETV5 (Homo sapiens, UniProt P41161 1-510); conditions: protein: recombinant; tags: N-terminal GST; dsDNA, one strand shown
# Sequence of ETV5 (P41161 whole entry): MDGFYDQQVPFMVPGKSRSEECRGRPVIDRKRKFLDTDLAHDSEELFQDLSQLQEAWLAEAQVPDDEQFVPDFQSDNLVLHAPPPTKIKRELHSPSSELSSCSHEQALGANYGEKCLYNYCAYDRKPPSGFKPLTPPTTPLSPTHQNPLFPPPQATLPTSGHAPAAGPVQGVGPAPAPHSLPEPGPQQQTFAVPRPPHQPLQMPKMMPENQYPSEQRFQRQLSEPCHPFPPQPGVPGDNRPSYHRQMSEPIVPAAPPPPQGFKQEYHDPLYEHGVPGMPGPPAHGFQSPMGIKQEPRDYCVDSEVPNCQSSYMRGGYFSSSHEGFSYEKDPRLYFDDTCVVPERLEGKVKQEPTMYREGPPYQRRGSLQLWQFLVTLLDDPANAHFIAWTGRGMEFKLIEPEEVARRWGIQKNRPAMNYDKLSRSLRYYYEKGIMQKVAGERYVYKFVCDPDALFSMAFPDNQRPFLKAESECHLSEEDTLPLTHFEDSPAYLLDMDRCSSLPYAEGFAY
# How it was run: as §1
# HSF1 = HSF1 (Homo sapiens, UniProt Q00613 1-529); conditions: protein: recombinant; tags: N-terminal GST; chain copies: 3; dsDNA, one strand shown
# Sequence of HSF1 (Q00613 whole entry): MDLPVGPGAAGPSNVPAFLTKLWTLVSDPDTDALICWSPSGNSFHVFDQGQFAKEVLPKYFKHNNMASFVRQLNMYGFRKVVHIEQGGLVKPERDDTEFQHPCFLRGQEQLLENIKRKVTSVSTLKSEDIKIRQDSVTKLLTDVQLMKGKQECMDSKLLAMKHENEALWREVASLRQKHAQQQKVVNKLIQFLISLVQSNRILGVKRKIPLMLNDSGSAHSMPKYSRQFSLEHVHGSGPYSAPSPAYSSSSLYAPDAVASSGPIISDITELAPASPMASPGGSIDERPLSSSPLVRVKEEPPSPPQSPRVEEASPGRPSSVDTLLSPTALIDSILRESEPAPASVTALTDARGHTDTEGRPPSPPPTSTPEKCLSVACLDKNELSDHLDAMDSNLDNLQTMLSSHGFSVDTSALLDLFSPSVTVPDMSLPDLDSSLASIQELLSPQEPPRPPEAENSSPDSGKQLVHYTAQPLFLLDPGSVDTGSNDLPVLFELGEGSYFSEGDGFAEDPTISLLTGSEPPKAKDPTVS
# How it was run: as §1
# SPIC = target: T2, SPIC (Homo sapiens, UniProt Q8N5J4 1-248); conditions: protein: recombinant; tags: N-terminal GST; dsDNA, one strand shown
# T2 sequence: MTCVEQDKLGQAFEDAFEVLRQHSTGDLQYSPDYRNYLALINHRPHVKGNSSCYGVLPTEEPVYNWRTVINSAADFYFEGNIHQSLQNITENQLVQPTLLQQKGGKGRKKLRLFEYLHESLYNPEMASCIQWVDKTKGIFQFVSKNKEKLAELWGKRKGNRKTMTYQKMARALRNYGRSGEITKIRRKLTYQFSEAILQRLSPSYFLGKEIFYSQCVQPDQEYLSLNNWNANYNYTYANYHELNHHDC
# How it was run: as §1
# ELF4 = ELF4 (Homo sapiens, UniProt Q99607 1-663); conditions: protein: recombinant; tags: N-terminal GST; dsDNA, one strand shown
# Sequence of ELF4 (Q99607 whole entry): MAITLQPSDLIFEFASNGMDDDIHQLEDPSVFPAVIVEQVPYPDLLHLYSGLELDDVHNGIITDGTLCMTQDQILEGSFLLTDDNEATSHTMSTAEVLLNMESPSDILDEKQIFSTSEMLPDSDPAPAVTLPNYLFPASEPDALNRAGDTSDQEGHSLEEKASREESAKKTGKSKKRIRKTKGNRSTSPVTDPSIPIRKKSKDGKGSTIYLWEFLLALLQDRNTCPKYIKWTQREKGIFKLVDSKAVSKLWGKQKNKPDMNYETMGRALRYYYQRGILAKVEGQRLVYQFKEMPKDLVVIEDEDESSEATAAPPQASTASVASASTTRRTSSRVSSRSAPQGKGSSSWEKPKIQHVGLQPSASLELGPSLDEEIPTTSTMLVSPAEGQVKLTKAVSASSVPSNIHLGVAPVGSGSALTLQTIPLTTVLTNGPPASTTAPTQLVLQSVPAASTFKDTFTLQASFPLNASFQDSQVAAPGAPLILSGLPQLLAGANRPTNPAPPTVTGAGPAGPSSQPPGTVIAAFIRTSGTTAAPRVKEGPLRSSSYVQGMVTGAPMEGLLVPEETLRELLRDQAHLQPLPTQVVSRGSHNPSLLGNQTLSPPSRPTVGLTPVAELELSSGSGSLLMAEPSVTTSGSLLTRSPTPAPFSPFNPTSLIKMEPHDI
# How it was run: as §1
# ELK4 = target: T3, ELK4 (Homo sapiens, UniProt P28324-2 1-405); conditions: protein: recombinant; tags: N-terminal GST; dsDNA, one strand shown
# T3 sequence: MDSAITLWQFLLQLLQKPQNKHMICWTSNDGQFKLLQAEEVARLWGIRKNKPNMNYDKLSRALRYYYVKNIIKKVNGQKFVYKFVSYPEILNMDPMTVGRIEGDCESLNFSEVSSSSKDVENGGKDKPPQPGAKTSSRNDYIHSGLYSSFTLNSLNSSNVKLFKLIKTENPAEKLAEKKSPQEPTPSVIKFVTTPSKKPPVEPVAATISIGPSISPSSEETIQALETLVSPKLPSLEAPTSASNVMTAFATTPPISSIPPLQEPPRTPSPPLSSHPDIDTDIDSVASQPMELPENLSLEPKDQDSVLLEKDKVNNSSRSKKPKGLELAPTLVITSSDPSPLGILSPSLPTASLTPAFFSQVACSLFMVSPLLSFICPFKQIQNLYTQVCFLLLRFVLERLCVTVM
# How it was run: as §1
# ETV2 = target: T4, ETV2 (Homo sapiens, UniProt O00321 1-342); conditions: protein: recombinant; tags: N-terminal GST; dsDNA, one strand shown
# T4 sequence: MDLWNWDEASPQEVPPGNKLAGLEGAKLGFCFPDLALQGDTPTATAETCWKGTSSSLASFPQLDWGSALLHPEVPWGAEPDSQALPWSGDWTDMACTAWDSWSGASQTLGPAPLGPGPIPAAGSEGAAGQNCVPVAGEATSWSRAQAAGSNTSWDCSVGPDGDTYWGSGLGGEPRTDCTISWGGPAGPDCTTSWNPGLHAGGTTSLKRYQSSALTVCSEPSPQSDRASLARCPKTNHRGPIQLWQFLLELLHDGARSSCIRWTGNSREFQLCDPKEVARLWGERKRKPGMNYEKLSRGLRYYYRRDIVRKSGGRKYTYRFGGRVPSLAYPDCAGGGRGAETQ
# How it was run: as §1
# ELF3 = target: T5, ELF3 (Homo sapiens, UniProt P78545 1-371); conditions: protein: recombinant; tags: N-terminal GST; dsDNA, one strand shown
# T5 sequence: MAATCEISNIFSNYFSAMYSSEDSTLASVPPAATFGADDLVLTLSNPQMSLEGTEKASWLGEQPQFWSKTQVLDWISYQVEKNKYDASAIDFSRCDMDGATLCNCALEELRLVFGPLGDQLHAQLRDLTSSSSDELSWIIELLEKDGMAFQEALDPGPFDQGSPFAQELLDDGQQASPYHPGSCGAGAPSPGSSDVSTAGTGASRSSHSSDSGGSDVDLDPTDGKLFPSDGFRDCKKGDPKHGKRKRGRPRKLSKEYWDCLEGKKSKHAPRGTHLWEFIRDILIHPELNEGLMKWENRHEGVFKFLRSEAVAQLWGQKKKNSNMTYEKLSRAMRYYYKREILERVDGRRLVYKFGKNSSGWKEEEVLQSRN
# How it was run: as §1
# CRX = CRX (Homo sapiens, UniProt O43186 1-299); conditions: protein: recombinant; tags: N-terminal GST; dsDNA, one strand shown
# Sequence of CRX (O43186 whole entry): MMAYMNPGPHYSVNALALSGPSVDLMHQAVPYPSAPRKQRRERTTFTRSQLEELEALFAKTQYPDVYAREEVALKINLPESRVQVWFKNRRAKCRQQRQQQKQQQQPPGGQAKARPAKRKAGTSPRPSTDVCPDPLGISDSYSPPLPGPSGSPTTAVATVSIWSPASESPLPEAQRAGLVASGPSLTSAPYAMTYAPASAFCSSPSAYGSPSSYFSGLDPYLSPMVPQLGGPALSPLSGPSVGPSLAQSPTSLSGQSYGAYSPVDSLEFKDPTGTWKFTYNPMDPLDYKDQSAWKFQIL
# How it was run: as §1
# ETV1 = ETV1 (Homo sapiens, UniProt P50549 1-477); conditions: protein: recombinant; tags: N-terminal GST; dsDNA, one strand shown
# Sequence of ETV1 (P50549 whole entry): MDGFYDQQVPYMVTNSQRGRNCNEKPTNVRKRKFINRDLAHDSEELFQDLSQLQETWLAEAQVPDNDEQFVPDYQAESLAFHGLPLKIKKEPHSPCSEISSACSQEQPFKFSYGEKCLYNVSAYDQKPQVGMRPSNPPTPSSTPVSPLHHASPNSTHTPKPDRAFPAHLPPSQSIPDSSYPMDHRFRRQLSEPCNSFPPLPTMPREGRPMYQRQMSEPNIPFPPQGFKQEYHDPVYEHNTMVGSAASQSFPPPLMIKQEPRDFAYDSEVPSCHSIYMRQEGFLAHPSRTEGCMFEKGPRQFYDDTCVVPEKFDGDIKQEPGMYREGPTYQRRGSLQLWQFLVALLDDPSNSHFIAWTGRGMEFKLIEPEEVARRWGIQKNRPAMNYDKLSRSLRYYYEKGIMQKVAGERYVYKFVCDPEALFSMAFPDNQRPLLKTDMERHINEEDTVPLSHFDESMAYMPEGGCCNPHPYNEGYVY
# How it was run: as §1
# ERF = target: T6, ERF (Homo sapiens, UniProt P50548 1-548); conditions: protein: recombinant; tags: N-terminal GST; dsDNA, one strand shown
# T6 sequence: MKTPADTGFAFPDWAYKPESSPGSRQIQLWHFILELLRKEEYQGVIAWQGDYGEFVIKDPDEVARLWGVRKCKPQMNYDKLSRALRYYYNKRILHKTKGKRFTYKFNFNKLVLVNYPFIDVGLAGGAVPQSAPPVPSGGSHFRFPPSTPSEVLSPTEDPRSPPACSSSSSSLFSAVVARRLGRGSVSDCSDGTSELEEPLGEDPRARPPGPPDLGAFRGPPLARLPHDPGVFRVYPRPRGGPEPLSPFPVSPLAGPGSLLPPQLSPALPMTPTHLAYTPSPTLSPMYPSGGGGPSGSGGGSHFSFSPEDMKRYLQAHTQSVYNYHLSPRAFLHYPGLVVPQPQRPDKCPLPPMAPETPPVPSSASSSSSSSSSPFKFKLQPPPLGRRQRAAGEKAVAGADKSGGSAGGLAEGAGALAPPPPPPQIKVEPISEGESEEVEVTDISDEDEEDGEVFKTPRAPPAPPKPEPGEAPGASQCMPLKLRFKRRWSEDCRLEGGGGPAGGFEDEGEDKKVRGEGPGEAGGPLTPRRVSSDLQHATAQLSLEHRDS
# How it was run: as §1
# ETV3L = target: T7, ETV3L (Homo sapiens, UniProt Q6ZN32 1-361); conditions: protein: recombinant; tags: N-terminal GST; dsDNA, one strand shown
# T7 sequence: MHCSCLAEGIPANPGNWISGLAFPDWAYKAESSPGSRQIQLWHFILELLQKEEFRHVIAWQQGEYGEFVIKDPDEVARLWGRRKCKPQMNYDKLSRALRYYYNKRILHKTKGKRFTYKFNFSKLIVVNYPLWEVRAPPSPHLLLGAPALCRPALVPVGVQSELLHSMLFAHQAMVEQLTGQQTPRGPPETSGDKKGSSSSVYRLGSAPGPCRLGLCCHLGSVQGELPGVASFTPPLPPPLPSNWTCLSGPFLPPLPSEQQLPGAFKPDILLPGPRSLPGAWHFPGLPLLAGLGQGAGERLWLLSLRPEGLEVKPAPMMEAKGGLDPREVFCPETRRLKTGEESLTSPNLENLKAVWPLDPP
# How it was run: as §1
# ETS2 = target: T8, ETS2 (Homo sapiens, UniProt P15036 1-469); conditions: protein: recombinant; tags: N-terminal GST; dsDNA, one strand shown
# T8 sequence: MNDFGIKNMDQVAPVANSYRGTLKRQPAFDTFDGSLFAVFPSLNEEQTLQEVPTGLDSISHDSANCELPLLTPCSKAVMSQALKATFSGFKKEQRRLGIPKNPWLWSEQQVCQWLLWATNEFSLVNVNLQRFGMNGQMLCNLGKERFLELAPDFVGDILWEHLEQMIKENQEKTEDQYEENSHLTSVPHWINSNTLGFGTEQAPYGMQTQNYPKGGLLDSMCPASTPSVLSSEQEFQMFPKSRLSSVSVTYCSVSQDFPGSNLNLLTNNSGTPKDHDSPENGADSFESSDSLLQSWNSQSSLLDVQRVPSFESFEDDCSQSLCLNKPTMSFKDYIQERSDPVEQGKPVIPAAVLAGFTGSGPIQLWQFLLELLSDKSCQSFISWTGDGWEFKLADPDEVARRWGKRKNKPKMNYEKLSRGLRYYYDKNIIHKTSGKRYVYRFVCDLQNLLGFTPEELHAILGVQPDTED
# How it was run: as §1
# SPDEF = target: T9, SPDEF (Homo sapiens, UniProt O95238 1-335); conditions: protein: recombinant; tags: N-terminal GST; dsDNA, one strand shown
# T9 sequence: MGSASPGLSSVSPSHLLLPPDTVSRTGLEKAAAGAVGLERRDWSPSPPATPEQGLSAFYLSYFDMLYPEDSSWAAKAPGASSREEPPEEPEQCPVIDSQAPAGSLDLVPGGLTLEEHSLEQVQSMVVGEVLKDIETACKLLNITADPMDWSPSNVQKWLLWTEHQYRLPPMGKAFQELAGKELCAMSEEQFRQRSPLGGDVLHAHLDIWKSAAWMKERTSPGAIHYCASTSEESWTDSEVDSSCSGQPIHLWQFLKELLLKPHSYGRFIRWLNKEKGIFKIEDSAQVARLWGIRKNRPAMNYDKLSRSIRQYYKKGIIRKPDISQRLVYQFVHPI
# How it was run: as §1
# ETV7 = target: T10, ETV7 (Homo sapiens, UniProt Q9Y603 1-341); conditions: protein: recombinant; tags: N-terminal GST; dsDNA, one strand shown
# T10 sequence: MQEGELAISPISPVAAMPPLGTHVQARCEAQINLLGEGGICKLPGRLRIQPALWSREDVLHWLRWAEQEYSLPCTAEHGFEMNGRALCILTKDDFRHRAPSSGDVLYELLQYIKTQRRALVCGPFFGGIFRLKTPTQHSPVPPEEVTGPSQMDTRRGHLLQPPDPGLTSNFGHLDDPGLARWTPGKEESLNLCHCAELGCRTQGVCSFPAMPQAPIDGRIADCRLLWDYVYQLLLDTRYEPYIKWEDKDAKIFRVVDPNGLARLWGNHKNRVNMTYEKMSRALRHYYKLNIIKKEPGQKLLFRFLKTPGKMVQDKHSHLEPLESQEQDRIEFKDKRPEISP
# How it was run: as §1
# ELF5 = target: T11, ELF5 (Homo sapiens, UniProt Q9UKW6-2 1-255); conditions: protein: recombinant; tags: N-terminal GST; dsDNA, one strand shown
# T11 sequence: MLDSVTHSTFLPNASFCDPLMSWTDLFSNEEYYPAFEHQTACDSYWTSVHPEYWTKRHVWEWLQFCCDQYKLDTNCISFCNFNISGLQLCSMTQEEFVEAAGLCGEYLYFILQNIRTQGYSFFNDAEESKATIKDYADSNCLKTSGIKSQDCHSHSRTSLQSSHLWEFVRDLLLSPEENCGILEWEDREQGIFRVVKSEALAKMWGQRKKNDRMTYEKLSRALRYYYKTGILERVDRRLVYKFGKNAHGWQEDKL
# How it was run: as §1
# ETV3 = target: T12, ETV3 (Homo sapiens, UniProt P41162-2 1-143); conditions: protein: recombinant; tags: N-terminal GST; dsDNA, one strand shown
# T12 sequence: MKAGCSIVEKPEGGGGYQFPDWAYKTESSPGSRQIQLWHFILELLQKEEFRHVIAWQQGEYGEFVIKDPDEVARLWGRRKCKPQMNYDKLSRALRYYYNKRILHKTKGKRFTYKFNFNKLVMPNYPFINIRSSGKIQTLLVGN
# How it was run: as §1
# ETV6 = ETV6 (Homo sapiens, UniProt P41212 1-452); conditions: protein: recombinant; tags: N-terminal GST; dsDNA, one strand shown
# Sequence of ETV6 (P41212 whole entry): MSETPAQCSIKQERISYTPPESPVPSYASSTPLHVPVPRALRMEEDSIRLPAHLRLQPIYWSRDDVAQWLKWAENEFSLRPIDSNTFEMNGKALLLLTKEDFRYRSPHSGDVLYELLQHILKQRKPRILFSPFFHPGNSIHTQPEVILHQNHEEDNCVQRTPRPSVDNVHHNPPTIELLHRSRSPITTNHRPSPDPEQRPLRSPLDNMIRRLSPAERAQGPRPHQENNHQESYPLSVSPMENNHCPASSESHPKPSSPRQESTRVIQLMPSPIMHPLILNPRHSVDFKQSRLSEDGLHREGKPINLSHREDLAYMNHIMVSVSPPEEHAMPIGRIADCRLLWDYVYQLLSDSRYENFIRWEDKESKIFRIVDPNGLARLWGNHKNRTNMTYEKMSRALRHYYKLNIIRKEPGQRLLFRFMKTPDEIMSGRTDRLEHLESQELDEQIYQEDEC
# How it was run: as §1
sequence,measurement,setting,value
AGTGCT,binding signal,FEV,"1.4 fold enrichment (6-mer frequency, TF over GST control)"
same,binding signal,ETV5,"1.4 fold enrichment (6-mer frequency, TF over GST control)"
same,binding signal,HSF1,"1.15 fold enrichment (6-mer frequency, TF over GST control)"
same,binding signal,SPIC,"1.67 fold enrichment (6-mer frequency, TF over GST control)"
same,binding signal,ELF4,"1.33 fold enrichment (6-mer frequency, TF over GST control)"
same,binding signal,ELK4,"1.37 fold enrichment (6-mer frequency, TF over GST control)"
same,binding signal,ETV2,"1.42 fold enrichment (6-mer frequency, TF over GST control)"
same,binding signal,ELF3,"1.02 fold enrichment (6-mer frequency, TF over GST control)"
same,binding signal,CRX,"1.16 fold enrichment (6-mer frequency, TF over GST control)"
same,binding signal,ETV1,"1.32 fold enrichment (6-mer frequency, TF over GST control)"
same,binding signal,ERF,"1.41 fold enrichment (6-mer frequency, TF over GST control)"
same,binding signal,ETV3L,"1.32 fold enrichment (6-mer frequency, TF over GST control)"
same,binding signal,ETS2,"1.46 fold enrichment (6-mer frequency, TF over GST control)"
same,binding signal,SPDEF,"1.33 fold enrichment (6-mer frequency, TF over GST control)"
same,binding signal,ETV7,"1.37 fold enrichment (6-mer frequency, TF over GST control)"
same,binding signal,ELF5,"1.48 fold enrichment (6-mer frequency, TF over GST control)"
same,binding signal,ETV3,"1.56 fold enrichment (6-mer frequency, TF over GST control)"
same,binding signal,ETV6,"1.52 fold enrichment (6-mer frequency, TF over GST control)"
